Experimental findings from PubChem BioAssay (NCI) are described below.

The panel holds about 79,000 compounds, 15% with a hit somewhere; the sample as a whole holds those more often. Values without a mark were called inactive. The source made the active and inactive calls. Rule as the data show it: active = growth inhibition above about 70%; inactive = the rest.

A short description of assay [1]: NCI Yeast Anticancer Drug Screen. Data for the rad50 strain (AID 155).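 Also: 0% = growth of vehicle-only cultures of the same strain.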 The settings on record: S. cerevisiae rad50 strain growth inhibition; at 50.0 µM; hits give high values. The essentials:
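Genetically altered yeast (DNA repair pathway); compound treatment; growth inhibition vs vehicle ctrl.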

Assay [2] in a line: NCI Yeast Anticancer Drug Screen. Data for the mec2-1 strain (AID 157). The settings on record: S. cerevisiae mec2-1 strain, at 50.0 µM, hits give high values. The essentials: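 Cells of the genetically defined mec2-1 yeast strain are incubated with test compound. Inhibition of growth is calculated against vehicle-treated controls.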
Assay [3] can be described thus: NCI Yeast Anticancer Drug Screen. Data for the sgs1 mgt1 strain (AID 161).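 Also: 0% = growth of cultures given vehicle only.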 The settings on record: S. cerevisiae sgs1 mgt1 strain, at 50.0 µM, hits give high values. The gist of the method: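 Genetically altered yeast, compound exposure, growth inhibition relative to vehicle.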
Assay [4] can be described thus: NCI Yeast Anticancer Drug Screen. Data for the cln2 rad14 strain (AID 165).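 Also: 0% = growth equal to vehicle treated cultures.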 The settings on record: S. cerevisiae cln2 rad14 strain, at 50.0 µM, hits give high values. The gist of the method:
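The screen exposed genetically defined yeast (cln2 rad14) to test compounds and scored growth inhibition relative to vehicle-treated controls.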

Assay [5] can be described thus: NCI Yeast Anticancer Drug Screen. Data for the bub3 strain (AID 167). The settings on record: S. cerevisiae bub3 mutant strain, at 50.0 µM, hits give high values. The gist of the method: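 Yeast carrying a defined mutation is treated with each compound, and growth is compared with that of vehicle-exposed cells to give inhibition.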
A short description of assay [6]: NCI Yeast Anticancer Drug Screen. Data for the mlh1 rad18 strain (AID 175). The settings on record: S. cerevisiae mlh1 rad18 strain growth inhibition; at 50.0 µM; hits give high values. The gist of the method:
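Compound-treated yeast growth, normalised to vehicle controls. Strain bears defined DNA repair mutations.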

As for `CC(C)c1cccc(C(C)C)c1N1C(=O)C(=O)C(c2nc3ccccc3s2)C(=O)C1=O`, the growth inhibition in assay [1] is -11.7%; in assay [2], -17.1%; in assay [3], -7.65%; in assay [4] it was -10%; in assay [5], 1.55%; in assay [6], -12.2%.

As for `COCCN(CCOC)C1C2=C(CCCC2)OS(=O)(=O)C1c1ccccc1` (stereo unspecified), the growth inhibition in assay [1] was 26.9%; in assay [2], -4.75%; in assay [3], 6.45%; in assay [4], 12.9%; in assay [5] it was 3.2%; in assay [6], 0.05%.

With `O=C(COc1ccccc1)NCc1ccc(Cl)cc1`, the growth inhibition in assay [1] was 2.4%; in assay [2] it was 2.05%; in assay [3], 5.8%; in assay [4], 7.15%; in assay [5] it was 26.9%; in assay [6], 21.9%.

Turning to `CC(C(=O)O)/C(=C\c1ccc2c(c1)OCO2)C(=O)O` (stereo unspecified), the growth inhibition was 8.15% in assay [1]; 11.3% in assay [2]; -12.9% in assay [3]; -7.7% in assay [4]; 12.9% in assay [5]; 16.8% in assay [6].

For `CC(C)N(CC(c1ccccc1)C(O)(c1ccccc1)c1ccccc1)C(C)C` (stereo unspecified), the growth inhibition in assay [1] is 16.1%; in assay [2] it was 8%; in assay [3] it was 17.5%; in assay [4] it was 26.8%; in assay [5], -0.75%; in assay [6], 32.3%.

For the compound `c1ccc(Sc2cc(Sc3ccccc3)c3cccccc2-3)cc1`, the growth inhibition was 17.9% in assay [1]; -21.9% in assay [2]; -27.4% in assay [3]; -6.05% in assay [4]; 5.25% in assay [5]; 3.2% in assay [6].

In the case of `C(=C\c1ccccc1)/C=N/N=C/C=C/c1ccccc1`, the growth inhibition in assay [1] was -5.5%; in assay [2], -30.1%; in assay [3], -10.9%; in assay [4], -37%; in assay [5] it was 4.45%; in assay [6] it was -4%.

Turning to `Cc1nn(C(N)=S)c(C)c1N=Nc1ccc(O)cc1`, the growth inhibition in assay [1] is -5.2%; in assay [2], -4.2%; in assay [3] it was -4.9%; in assay [4], -29.8%; in assay [5] it was -11.2%; in assay [6] it was 15.9%.

In the case of `O=C(Oc1ccc([N+](=O)[O-])cc1)C1CCCN1C(=O)OCc1ccccc1` (stereo unspecified), the growth inhibition in assay [1] is -6.55%; in assay [2] it was -13.7%; in assay [3], 7.55%; in assay [4], 8.5%; in assay [5], 7.2%; in assay [6], 0.15%.

In the case of `CCOC(=O)c1c(C)c2c(n1C)CC/C(=C/NCCc1ccccc1)C2=O`, the growth inhibition was 93% (active) in assay [1]; 79% (active) in assay [2]; 86.4% (active) in assay [3]; 29.8% in assay [4]; 90.5% (active) in assay [5]; 93.3% (active) in assay [6].

For `CC(C)C(O)(C(=O)OCC1=CC[N+]2(C)CCC(O)C12)C(C)O` (stereo unspecified), the growth inhibition in assay [1] is 27.6%; in assay [2], -15.3%; in assay [3], 11.4%; in assay [4], -21.4%; in assay [5], -3.2%; in assay [6], 1.95%.

Take `CCCCCCCCCCCCCCCCOCC(COP(=O)(O)OCC1OC(n2cc(CC)c(=O)[nH]c2=O)CC1O)OC(=O)CCCCCCCCCCCCCCC` (stereo unspecified): the growth inhibition was -0.45% in assay [1]; -5.55% in assay [2]; 5.25% in assay [3]; 3.15% in assay [4]; -15.1% in assay [5]; -65% in assay [6].

For the compound `O=C(O)c1cc(-c2ccccc2Cl)nc2cc3ccccc3cc12`, the growth inhibition was -14.4% in assay [1]; -19.7% in assay [2]; 4.45% in assay [3]; 14.1% in assay [4]; -6.05% in assay [5]; 0.8% in assay [6].

Consider `COc1ccc2c(c1)CCCN2C(=N)c1ccc([N+](=O)[O-])cc1`, for which the growth inhibition was -24.5% in assay [1]; -4.1% in assay [2]; -9.95% in assay [3]; -52.9% in assay [4]; 22.6% in assay [5]; -11.5% in assay [6].

For the compound `Cc1ncc(CO)c(Nc2ccccc2)n1`, the growth inhibition in assay [1] was 1.85%; in assay [2], 5.8%; in assay [3] it was -0.25%; in assay [4], -25.5%; in assay [5], -4.8%; in assay [6], 8.4%.

For `CC(=O)Nc1ccc(OC(C)=O)cc1N`, the growth inhibition in assay [1] was -8.9%; in assay [2], -8.15%; in assay [3], 2.9%; in assay [4], -8.95%; in assay [5] it was 2.95%; in assay [6], 1%.

As to `CCOC(=O)Nc1ccc(F)c(C(F)(F)F)c1`, the growth inhibition in assay [1] is -8.05%; in assay [2] it was 4.45%; in assay [3] it was 8.6%; in assay [4] it was -52.3%; in assay [5], 11.6%; in assay [6] it was -4.25%.

Regarding `Cn1nnc2c1C(=O)c1ccccc1C2=O`, the growth inhibition in assay [1] is 0.6%; in assay [2], -14%; in assay [3], 29.4%; in assay [4] it was -50.3%; in assay [5], -8.5%; in assay [6] it was -0.7%.

`Cc1cc(=O)c2cc(Cc3ccc(N)cc3)ccc2[nH]1`: the growth inhibition is 8.35% in assay [1]; -16.7% in assay [2]; -8% in assay [3]; 3.05% in assay [4]; -3.45% in assay [5]; 0.65% in assay [6].

Consider `COC(=O)c1ccc(CSc2ccccc2NC(=S)Nc2cccc(SC)c2)o1`, for which the growth inhibition in assay [1] is -15.2%; in assay [2], -38.8%; in assay [3], -18.6%; in assay [4], 5.9%; in assay [5] it was -31.9%; in assay [6] it was -26.6%.

On to `Cc1ccc(S(=O)(=O)N2CN(S(=O)(=O)c3ccc(C)cc3)CN(S(=O)(=O)c3ccc(C)cc3)C2)cc1`, for which the growth inhibition in assay [1] is -29.4%; in assay [2] it was -32.2%; in assay [3], -22.8%; in assay [4] it was -6.9%; in assay [5], -40.3%; in assay [6] it was -24.8%.
